Sampled rows, rich in hits. Any-hit rate of the full collection: about 10%.
Luciferase inh = inhibitors of firefly (Photinus pyralis) luciferase | purified P. pyralis luciferase, luminescence, biochemical | Potency, µM (top dose mostly 115 µM), hits mostly inhibitors | 76,000 compounds, 2.5% hits | AID 1347043; note: nearly all actives have a fitted effect of over 65% in size
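FLuc 10nM, D-luciferin 10uM, ATP 10uM, Mg acetate 10mM, Tris acetate pH 7.5, Tween/BSA; cpd qHTS; enzyme added last; CCD luminescence.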
NIH3T3 tox = NIH 3T3 cell cytotoxicity. Potency, µM (doses to about 96.7 µM), for inactives: at the highest dose activity change, negative = cytotoxicity, most hits filed as inhibitors. 94,000 compounds, 4.3% hits. NIH 3T3 viability, CellTiter-Glo ATP luminescence, 48-72 h; note: nearly all actives have a fitted effect of over 55% in size
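ATP-dependent luminescence (CellTiter-Glo) served as the viability signal for NIH 3T3 cells treated with compound for 48 or 72 hr at 37 °C.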
NPR1 antag = human Npr1 receptor antagonism; 76,000 compounds, 1.6% hits; HEK293 hNpr1 GloSensor cGMP, ANP-stimulated luminescence; P16066; AID 1347048; Potency, µM (series often up to 46.3 µM), without a hit: at the top dose activity change, negative = inhibition, most hits filed as inhibitors; calls by dose curve; note: nearly all actives have a fitted effect of over 60% in size
Target sequence (P16066 whole entry, looked up): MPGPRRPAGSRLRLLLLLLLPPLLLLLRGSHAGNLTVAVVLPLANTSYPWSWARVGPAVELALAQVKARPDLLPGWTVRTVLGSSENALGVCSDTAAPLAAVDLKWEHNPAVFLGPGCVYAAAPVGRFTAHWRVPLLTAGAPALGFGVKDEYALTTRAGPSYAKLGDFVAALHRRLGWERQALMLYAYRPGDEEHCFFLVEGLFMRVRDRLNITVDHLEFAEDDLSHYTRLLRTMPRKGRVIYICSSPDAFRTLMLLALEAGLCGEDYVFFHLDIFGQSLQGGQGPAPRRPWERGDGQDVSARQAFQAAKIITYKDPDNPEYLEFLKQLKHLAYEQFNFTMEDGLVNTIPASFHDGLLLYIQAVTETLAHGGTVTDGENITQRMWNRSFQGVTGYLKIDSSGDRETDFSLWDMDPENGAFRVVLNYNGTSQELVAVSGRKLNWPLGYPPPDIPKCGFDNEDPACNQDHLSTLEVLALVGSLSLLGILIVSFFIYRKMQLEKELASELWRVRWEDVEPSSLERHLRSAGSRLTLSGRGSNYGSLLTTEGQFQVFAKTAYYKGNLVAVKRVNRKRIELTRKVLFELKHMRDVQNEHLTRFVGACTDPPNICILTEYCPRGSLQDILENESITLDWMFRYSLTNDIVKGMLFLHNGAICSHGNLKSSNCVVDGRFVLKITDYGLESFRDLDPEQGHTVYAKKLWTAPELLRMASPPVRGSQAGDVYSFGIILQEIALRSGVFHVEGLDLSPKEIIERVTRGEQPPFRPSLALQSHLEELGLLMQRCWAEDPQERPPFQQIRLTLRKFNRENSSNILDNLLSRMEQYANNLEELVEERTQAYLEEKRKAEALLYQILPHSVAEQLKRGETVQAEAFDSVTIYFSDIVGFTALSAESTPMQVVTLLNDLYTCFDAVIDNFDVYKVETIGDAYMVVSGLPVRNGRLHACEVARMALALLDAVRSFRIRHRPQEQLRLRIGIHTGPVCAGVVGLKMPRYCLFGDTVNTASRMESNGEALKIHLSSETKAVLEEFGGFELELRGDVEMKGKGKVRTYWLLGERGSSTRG
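HEK293 cells stably expressing human Npr1 and cGMP GloSensor pGS-40F, loaded 2 h with 2% GloSensor reagent, given compound 30 min at room temperature. Luminescence read before and 20 min after 0.1 nM hNppA.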
GPT2 inhibitor = blocks human glutamate pyruvate transaminase 2; 100,000 compounds, 0.25% hits; AID 1671188; Q8TD30; Recombinant GPT2, coupled pyruvate oxidase/HRP Amplex Red fluorescence; Potency, µM (doses to about 57.7 µM), for the others: at the top dose activity change, negative = inhibition, usual class: inhibitors; note: nearly all actives have a fitted effect of over 60% in size
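GPT2 10ng/uL, a-KG 250uM, L-Ala 2mM, HEPES pH7.5 + 0.0001% Tween; 30 min RT. Then Amplex mix (PO/HRP/ThPP), 30 min RT dark, fluorescence. AOA 50uM used as positive control.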
HEK cytotox = kills HEK 293 cells. 94,000 compounds, 6.6% hits. Potency, µM (titrated, usually from 115 µM), for inactives: at the highest dose activity change, negative = cytotoxicity, actives largely listed as inhibitors. HEK 293 viability, ATP luminescence (CellTiter-Glo), 48-72 h; note: nearly all actives have a fitted effect of over 60% in size
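250 HEK 293 cells/well; compound by pintool; incubated 48 or 72 hr at 37 degree Celsius; CellTiter-Glo added, 10 min RT, luminescence imaged.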
Starred values were filed as active, the others as inactive; i = inactive; ? = inconclusive; · = no result shown; [ ] = dose if it differs, or a comment. Unless noted, calls come from the whole dose curve; as a rule, active = well fitted curve in the direction sought with a large enough effect; inconclusive = small, poorly fitted or top-dose-only effect, or another doubt; inactive = no such curve, though single readings can be large; an effect the other way counts as inactive or inconclusive. % is set by controls: 0 for no effect and ±100 for the full control effect; potency is the fitted concentration of half-maximal effect.

SMILES | Luciferase inh | NIH3T3 tox | NPR1 antag | GPT2 inhibitor | HEK cytotox
O=C(N[C@H]1CO[C@H]2[C@@H]1OC[C@@H]2n1cc(-c2ccccc2)nn1)c1ccc(C(F)(F)F)cc1 | i | ? | ? | 4% | 40µM*
Cc1ncsc1CN1CCC(N2C(=O)C(OCC3CC3)C23CCCCC3)CC1 (stereo not given) | i | -27% | -2% | i | ?
CC1(CCCCc2ccccc2)COc2ccc(C(=O)NCCc3cnc[nH]3)cc2N1 (stereo not given) | i | ? | -4%[70.6 µM] | ? | ?
Cc1cc(=O)n(CC(=O)NCc2ccc(F)cc2)c(N2CCc3ccccc3C2)n1 | i | ? | -25% | i | 45µM*
Cc1ccc(-c2noc([C@@H]3C[C@H](NS(=O)(=O)c4ccc5ccccc5c4)CN3C)n2)cc1 | 20µM* | ? | -22% | 1% | ?
O=C(NCc1cccnc1)c1cc(-c2ccccc2F)cc2c1OCCN2Cc1cccnc1 | i | ? | -22% | ? | ?
COc1ccc(NC(=O)N2CCC3(CC2)CN(c2ccccc2)C3=O)cc1OC | · | -30% | · | ? | 40µM*
O=C(NCCCc1ccccc1)c1nc2sccn2c1-c1cccc(C(F)(F)F)c1 | · | ? | · | -10%[88.5 µM] | 50µM*
COc1ccccc1-c1cc(C(=O)Nc2ccc(Cl)cc2)c2cnn(C)c2n1 | · | ? | · | · | 22µM*
CSc1ccccc1-c1ccc(N2CCN(C)CC2)nn1 | 16µM* | i | -4% | i | 4%
Cc1ccc(CC(=O)NCc2nnc3cc(-c4nc(C5CC5)no4)ccn23)cc1 | i | -16% | 2% | i | -8%
COc1cccc(-c2cn3cc(C(=O)N4CCCCC4)nc3s2)c1 | · | 40µM* | · | 2% | ?
Cc1ccc(-c2cccc(CN3CCCC3C(=O)N3CCCC(C)C3)c2)cc1Cl (stereo not given) | · | 32µM* | · | · | ?
O=C(O)CN1CCCc2nc(-c3ccccc3)ncc2C1=O | i | i | 5% | i | i
Cc1ccc(-c2ncc(C(=O)NCCN(C)C3CCCCC3)c(-c3ccncc3)n2)cc1 | i | 25µM* | 1% | i | 20µM*
CCCN(C)c1nccnc1OC1CCN(C(=O)c2ccoc2)C1 (stereo not given) | 14µM* | -28% | -7% | i | ?
CC(C)=CCn1c(-c2ccccc2Cl)cn2cc(C(=O)NCCCO)nc2c1=O | i | -17% | 0% | -3% | ?
COc1ccc(-c2nccc3c(=O)cc(N4CCOCC4)oc23)cn1 | i | ? | 6%[70.6 µM] | i | -10%[172 µM]
C[S+](=O)([O-])c1cccc(-c2ccc3ncn(-c4ccc(F)cc4F)c(=O)c3n2)c1 | i | ? | 0%[70.6 µM] | -15%[88.5 µM] | ?
Cc1noc(C)c1[S+](=O)([O-])N1CCC(C(=O)N2CCCC(c3nc4ncccc4[nH]3)C2)CC1 (stereo not given) | · | -13% | · | i | 3%
O=C(OCc1ccccc1)N1CCOCC12CCN(Cc1ccccc1)CC2 | i | ? | -14%[70.6 µM] | i | 25µM*
COCC1CN(C2CCC2)CC12CCN(C(=O)COc1ccc(F)cc1)CC2 (stereo not given) | i | ? | -13% | i | ?
Cc1nn(C(=O)CCC(=O)N2CCC(CCOc3ccccc3F)C2)c2ccccc12 (stereo not given) | i | -8% | -3% | i | -12%
COc1ccc(-c2cc(C(=O)NCCc3ccccc3F)c3cnn(C)c3n2)cc1 | · | ? | · | ? | 32µM*
O=C(NCc1ccc(F)c(F)c1)c1ccc2nnc(-c3cccc(C(F)(F)F)c3)n2c1 | · | 25µM* | · | i | 32µM*
SMILES | Luciferase inh | NIH3T3 tox | NPR1 antag | GPT2 inhibitor | HEK cytotox
COc1cccc(CNC(=O)c2ccc(Cn3ccn4nc5c(c4c3=O)CCCC5)cc2)c1 | i | -24% | 0% | i | ?
Cc1noc(C)c1C(=O)N1C[C@@H](COCC2CC2)[C@H](c2ccccn2)C1 | i | -6% | 7% | i | 3%
COc1ccc(Nc2ccnc(N3CCC(NC(=O)Cc4cccc(Cl)c4)CC3)n2)cc1 | · | 20µM* | · | -19% | 25µM*
c1ccc(-c2nnc([C@H]3CCN(Cc4ccco4)C3)o2)cc1 | 50µM* | -8%[174 µM] | -2%[70.6 µM] | i | ?
O=C(c1ccccc1F)N1CCC2(CC1)CC(=O)N(c1ccccc1)c1ccccc1O2 | i | ? | 21% | -2% | 79µM*
CCOc1ccc(CC(=O)NCCn2ccn3nc(-c4cccc(OC)c4)cc3c2=O)cc1 | ? | ? | -8% | -3% | ?
CN(Cc1ccc(-c2ccccc2)cc1)Cc1ccnn1C | ? | ? | 20µM* | i | 25µM*
Cn1cccc1-c1noc(C2CCN(C(=O)CCc3nc4ccccc4s3)C2)n1 (stereo not given) | · | ? | · | 1% | ?
Oc1cc(O)cc(C=Cc2ccc(O)c(O)c2)c1 | · | · | · | 4.3µM* | ·
O=C(Nc1ccccc1)Nc1ccc([C@@H](O)[C@H]2COCC(=O)N2Cc2ccc(F)cc2)cc1 | ? | ? | 5% | 2% | 79µM*
O=C(Nc1cccc(C(F)(F)F)c1)N[C@H]1CO[C@H]2[C@@H]1OC[C@@H]2Nc1nccc(-c2ccc(-c3ccccc3)cc2)n1 | i | 32µM* | 1% | -3% | 35µM*
CCOc1ccccc1NC(=O)Cn1c(N2CCc3ccccc3C2)nc(C)cc1=O | i | ? | ? | -8% | ?
O=C(CNC(=O)c1cccc(-c2ccsc2)c1)NC1CC1 | · | -30%[138 µM] | · | · | ?
O=C(c1cc(-c2ccsc2)c2nncn2n1)N1CCOCC1 | · | ? | · | i | -7%[172 µM]
CCS(=O)(=O)N1CCc2c(c(CN3CCOCC3)nn2C)C1 | · | -24% | · | -2% | -11%
COc1ccc(-c2cnc(NC(=O)Cc3ccccc3)c3c2CCO3)cn1 | i | ? | -4%[70.6 µM] | i | -24%[172 µM]
c1cncc(CN2CCC[C@H]2c2nc(-c3ccnc(N4CCCC4)c3)no2)c1 | i | ? | -2%[70.6 µM] | -11%[88.5 µM] | ?
Cc1cc2c(-c3cccc(CO)c3)nc(-c3c(C)noc3C)cc2[nH]1 | i | 35µM* | -12%[70.6 µM] | 4%[88.5 µM] | ?
